Compound activity deposited in PubChem BioAssay by National Center for Advancing Translational Sciences (NCATS).
Vif-A3F inh – Vif-A3F binding inhibition; 0.2% of 390,000 active; HeLa A3F-eYFP + Vif (tagged APOBEC3F with the HIV-1 protein that degrades it), YFP fluorescence increase; Potency, µM (doses to about 46.1 µM), for inactives: at the highest dose activity, negative = active; also: potency is read from the fitted curve at half-maximal effect; % of control where 0% means no effect; nearly all actives have a fitted effect of over 65% in size
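HeLa cells stably expressing Vif plus C-terminally eYFP-tagged A3F were seeded, incubated overnight at 37 deg C, dosed with compound, incubated overnight again at 37 deg C. Yellow fluorescence (Ex 488/Em 500-530) reported blocked Vif-mediated A3F-eYFP degradation.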
PLK1 PBD inh – blocks phosphopeptide binding to human PLK1 polo-box domain; P53350; Plk1 PBD binding of FITC phosphopeptide, fluorescence polarization; Potency, µM, for the others: max response, negative = inhibition, most hits filed as inhibitors; 2.8% of 360,000 active; AID 720504; also: potency is read from the fitted curve at half-maximal effect; series mostly up to about 57 µM; % is scaled to controls: 0 for no effect and ±100 for the full control effect; nearly all actives have a fitted effect of over 65% in size
TSHR antagonist – blocks TSH signaling through the human TSH receptor | P16473 | TSHR-expressing cells, TSH-stimulated cAMP HTRF, 2 h; hits give low values | activity change, negative = inhibition, % at 11.5 µM | 0.2% of 330,000 active;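 active = activity change below a set negative limit, meaning inhibition stronger than a set level, cut at about -70% in these data; inconclusive = activity change between two set negative limits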; also: % is scaled to controls: 0 for no effect and ±100 for the full control effect
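Read-out is FRET at 665 nm (cryptate excitation 337 nm) from a cryptate-tagged anti-cAMP antibody, competed by cell cAMP against cAMP-d2. Compounds are tested on freshly harvested TSHR cells challenged with 4nM TSH (EC80) for 2 hours at 37 deg C.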
VDR inh – blocks the human vitamin D receptor; 0.93% of 400,000 active; P11473; VDR-SRC2-3 peptide fluorescence polarization, 2 h; Potency, µM, inactives show max response, negative = inhibition, most hits filed as inhibitors; also: potency is read from the fitted curve at half-maximal effect; % is scaled to controls: 0 for no effect and ±100 for the full control effect
Target sequence (P11473 whole entry, looked up): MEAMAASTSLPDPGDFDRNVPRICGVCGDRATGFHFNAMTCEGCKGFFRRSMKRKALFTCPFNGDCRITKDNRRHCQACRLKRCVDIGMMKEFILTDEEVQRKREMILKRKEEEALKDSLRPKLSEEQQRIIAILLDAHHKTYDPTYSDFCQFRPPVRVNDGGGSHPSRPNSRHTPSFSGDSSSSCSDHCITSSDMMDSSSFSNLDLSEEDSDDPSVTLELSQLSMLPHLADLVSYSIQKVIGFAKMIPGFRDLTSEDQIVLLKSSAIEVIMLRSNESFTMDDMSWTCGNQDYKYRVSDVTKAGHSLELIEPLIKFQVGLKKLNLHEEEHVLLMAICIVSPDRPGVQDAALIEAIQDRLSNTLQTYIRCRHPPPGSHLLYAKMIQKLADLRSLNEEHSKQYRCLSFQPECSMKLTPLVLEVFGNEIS
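Fluorescence polarization assay measuring small-molecule disruption of VDR binding to the coregulator peptide SRC2-3. Compounds were pin-transferred (23 nl) into the reagent mix and incubated 2 h at room temperature before reading.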
Vif-A3G inh – inhibitors of Vif-APOBEC3G interaction; Q9HC16; HeLa A3G-eYFP + Vif (tagged APOBEC3G with the HIV-1 protein that degrades it), YFP fluorescence, overnight; Potency, µM (highest dose often 46.1 µM), without a hit: at the highest dose activity, negative = active, actives largely listed as inhibitors; 0.076% of 410,000 active; AID 602310; also: potency is read from the fitted curve at half-maximal effect; % is scaled to controls: 0 for no effect and ±100 for the full control effect; nearly all actives have a fitted effect of over 60% in size
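Read-out is eYFP fluorescence (Ex 488/Em 500-530) from Vif-expressing HeLa A3G-eYFP cells; more signal means A3G escaped Vif-mediated degradation. Cells plated overnight, compound pinned in, incubated overnight at 37 deg C.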
* = called active by the depositor; ? = inconclusive; . = no result given; ! = not confirmed by another sample. Shown are actives, neighbours in structure and some others; about 3.1% of the full set was active somewhere. Unless noted, calls follow the shape of the dose curve; as a rule, active = well fitted curve in the direction sought with a large enough effect; inconclusive = small, poorly fitted or top-dose-only effect, or another doubt; inactive = no such curve, though single readings can be large; an effect the other way counts as inactive or inconclusive.

SMILES	Vif-A3F inh	PLK1 PBD inh	TSHR antagonist	VDR inh	Vif-A3G inh
O=C(O)c1ccc(COc2ccccc2/C=C2\NC(=O)N(Cc3ccccc3F)C2=O)cc1	1%	27µM*	-39	-13%	-16%
CCc1cccc(C)c1NC(=O)C(NS(=O)(=O)c1ccc2c(c1)CCC(=O)N2)c1ccccc1 (configuration not stated)	-3%	.	.	-12%	-3%
CCOc1ccc(C(=O)/C=C/c2cc(OC)c(OC)c(OC)c2)cc1	5%	-3%	-23	?	-25%
Cn1c(SCc2ccc(Cl)cc2)nnc1-c1ccc(NC(=O)CCc2ccccc2)cc1	.	.	.	.	0%
S=C(NCCCc1cnc[nH]1)NCCCN(CCc1ccccc1)c1ccc(Br)cn1	.	.	.	-7%	-3%
Cc1cc(C)c(S(=O)(=O)ON2C(=O)c3ccccc3C2=O)cc1C	-9%	5.3µM*	25	32µM*	-23%
Cc1ccc2nc(/C(C#N)=C/c3ccc(-c4ccccc4C(=O)O)o3)[nH]c2c1	11µM*	38%	1	14%	?
CCCCNC(=O)c1cc(-c2ccc(OC)cc2)nc2n[nH]c(-c3cccc([N+](=O)[O-])c3)c12	-1%	.	.	4%	0%
c1cncc(-c2nnc(-c3cccnc3)nn2)c1	9%	6.7µM*	-5	-50%	-9%
COCCN(C(=S)Nc1ccc(OC)c(Cl)c1)C1CCN(C(C)C)CC1	3%	13µM*	-4	-5%	1%
COc1ccccc1CNCCS(=O)(=O)NN1CCOCC1	3%	11µM*	-5	-16%	-3%
Clc1ccccc1-c1nnc2sc(-c3ccc4c(c3)OCO4)nn12	-9%	4.7µM*	-6	?	?
CC(CNC(=O)c1cccnc1)NC(=O)c1cccnc1 (configuration not stated)	.	.	.	10%	.
COc1cc(/C=N/NC(=O)CCNC(=O)c2ccccc2Cl)ccc1O	3%	-3%	-8	8%	13%
O=c1cc(-c2ccccc2)[nH]n1-c1nc2ccccc2s1	5%	21µM*	-19	-14%	-8%
Cc1nc(NC(=O)c2ccc([N+](=O)[O-])cc2Cl)sc1C(=O)N(C)C	3%	19µM*	12	?	-2%
Cc1ccoc1C(=O)N1CCCCC1C(=O)O (configuration not stated)	15%	15µM*	2	?	0%
CCn1c(=O)c2cc(C(=O)Nc3cc(F)ccc3F)sc2c2ccccc21	-4%	.	.	3%	-11%
CCCN1C(=O)/C(=c2\sc3nc(=O)c(Cc4ccc(C)cc4)nn3c2=O)c2ccccc21	-37%	30µM*	-8	?	-1%
Cc1cc(C)c2nccc(C)c2c1	.	.	.	.	4%
O=C(O)c1ccc(-c2ccccc2Cl)o1	-7%	-10%	6	141µM*!	-2%
O=C(NCc1ccccc1)NC1(C(=O)N2CCN(c3ncccn3)CC2)CCCCC1	-10%	27µM*	-6	-2%	2%
CN(C)c1ccc(/C=C(\NC(=O)c2ccccc2)C(=O)NCCCn2ccnc2)cc1	-14%	-10%	-11	13%	-2%
Cc1cccc(S(=O)(=O)C(C#N)c2nc3ccccc3nc2N2CC(C)OC(C)C2)c1 (configuration not stated)	0%	-24%	.	-3%	2%
CCOc1ccc(NC(=O)CCc2nnc3ccc(N4CCC(C)CC4)nn23)cc1	1%	-4%	-7	-7%	2%
SMILES	Vif-A3F inh	PLK1 PBD inh	TSHR antagonist	VDR inh	Vif-A3G inh
CCc1ccc(OCC(=O)N/N=C/c2cc([N+](=O)[O-])ccc2N2CCOCC2)cc1	3%	2%	-20	15%	3%
Cn1c(C(=O)NCCc2ccccc2)cc2cc(S(=O)(=O)N3CCCCC3)ccc21	-1%	.	.	4%	3%
Cc1nc2scc(C)n2c(=O)c1S(=O)(=O)NCCc1ccc(Cl)cc1	4%	-7%	-8	13%	-4%
CC(=O)Nc1ccc(NC(=O)c2ccc3c(c2)NC(=O)c2ccccc2S3)cc1	-5%	.	.	4%	-1%
c1ccc2c(c1)SCc1c-2[nH]c2ccccc12	.	.	.	10µM*	.
O=C(CSc1ccccn1)Nc1ccc(Cl)cn1	2%	24µM*	-15	-21%	6%
COc1ccc(CCNc2ncnc3c2c(C)c(C)n3CCO)cc1OC	-4%	27µM*	-9	?	-7%
CCOc1c(Cl)cc(CNc2ccc(N3CCCC3)cc2)cc1OC	-13%	?	-9	14µM*	?
CC1CC=C2C(C#N)=C(N)C(C#N)(C#N)C(c3cccs3)C2C1 (configuration not stated)	-14%	27µM*	-41	?	1%
CCC(C)Oc1cc(-c2ccnc(Nc3cccc(Cl)c3)n2)ccn1 (configuration not stated)	0%	24µM*	-3	?	-13%
CCCCCC(=O)NNC1CC(=O)N(c2ccccc2)C1=O (configuration not stated)	7%	-9%	-9	-11%	-4%
N#C/C(=C\c1cccc([N+](=O)[O-])c1)C(=O)NCc1cccnc1	-3%	-18%	1	?	-3%
Cc1cc(=O)oc2cc(NC(=O)[C@H](CCCCN)NC(=O)[C@H](CC3CCCCC3)NC(=O)OCC3c4ccccc4-c4ccccc43)ccc12	.	.	.	43%	.
CC(C)[C@H](N)C(=O)N[C@@H](CCC(N)=O)C(=O)NCC(=O)N[C@@H](CCC(=O)O)C(=O)N[C@@H](CCC(=O)O)C(=O)N[C@@H](CO)C(=O)N[C@@H](CC(N)=O)C(=O)N[C@@H](CC(=O)O)C(=O)N[C@@H](CCCCN)C(=O)O	.	.	.	3%	.
O=Cc1ccc2noc(-c3ccc(F)cc3)c2c1	-9%	24µM*	-5	-4%	5%
CCCCN(CC)CCCNC(=O)CS(=O)(=O)Cc1nc(-c2ccc(C)cc2)oc1C	-7%	.	.	?	5%
O=C(CSc1nccn1-c1ncc(C(F)(F)F)cc1Cl)c1ccc(Br)cc1	-6%	2.4µM*	-6	?	-10%
CC[C@H](C)[C@@H](NC(=O)O[C@@H]1Cc2cc(OC)ccc2O[C@H]1c1cccc(OC)c1)C(=O)OC	.	.	.	5%	.
c1ncc2snnc2n1	.	.	.	.	3%
NS(=O)(=O)c1ccc(NC(=S)N2CCC(Cc3ccccc3)CC2)cc1	0%	13µM*	-5	?	0%
CC(C)(C)C(=O)C(Cl)C(=O)Nc1ccccc1 (configuration not stated)	11%	11µM*	7	20µM*	-6%
CC(C)(C)NC(=O)NC(=O)CSc1nnc(-c2ccccc2F)n1N	-4%	-7%	4	7%	2%
Fc1ccc(COc2ccccc2C(=S)N2CCCC2)cc1	-6%	4.2µM*	-13	50µM*	0%
O=C(C1CCCN(S(=O)(=O)c2cccs2)C1)N1CCN(c2cccc(Cl)c2)CC1 (configuration not stated)	0%	.	.	-6%	3%
CN[C@@H]1[C@H](O[C@@H]2O[C@H](C)[C@@](O)(CO)[C@H]2O[C@H]2[C@H](O)[C@H](O)[C@H](N=C(N)N)[C@@H](O)[C@@H]2N=C(N)N)O[C@@H](CO)[C@H](O)[C@H]1O	.	.	.	50µM*	.
Cc1ccc(C(=O)CSc2nccn2-c2ccccc2)cc1	9%	21µM*	-10	-16%	-2%
Cc1nc2cnc(N(C)C)nc2n(CCC#N)c1=O	.	.	.	-4%	.
CCOc1ccc(-c2csc(Cn3c(CN4CCN(C)CC4)nc4ccccc4c3=O)n2)cc1	-17%	24µM*	8	?	-1%
Cc1ccc2c(c1)C(=O)C(=O)N2Cc1ccc(F)cc1	-12%	?	-5	?	?
